# Screens from PubChem BioAssay.
# VCAM1 TNFa inh – inhibitors of TNFa-induced VCAM1 expression, primary screen, imaging, HUVEC, TNFa stimulus, immunofluorescence. HUVEC TNFa-induced VCAM-1 immunofluorescence, high-content imaging. inhibition, % at 2 µM. 0.48% of 95,000 active. AID 802, 2007;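 active means inhibition above the batch mean plus 3 SD, with images confirmed as a hit by eye, cut at about 37% in these data; inconclusive means inhibition above that limit but hit not confirmed in images; inactive means inhibition not above that limit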;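 further: 0% = TNF-stimulated DMSO wells and 100% = unstimulated control wells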
# IL1B cytotox – cytotoxicity in IL-1B stimulated HUVEC, primary screen, cytotoxicity control for IL-1B NFkB translocation project, imaging, Hoechst nuclear count, IL-1B stimulus; HUVEC cell count loss; cell count reduction, % at 2 µM; 0.41% of 94,000 active; AID 845, 2007;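 active means cell count reduction more than 3 SD above the screen-wide mean, cut at about 70% in these data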;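 further: normalized per plate to untreated control cells as the no-loss baseline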
# TNFa cytotox – cytotoxicity in TNFa-stimulated HUVEC, primary screen, cytotoxicity control for VCAM1 expression modulator project, imaging, Hoechst nuclei count; HUVEC TNFalpha-stimulated, Hoechst cell count; AID 848, 2007; 0.17% of 93,000 active; cell count reduction, % at 2 µM;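 active means cell count reduction exceeding the screen mean by over 5 SD, scaled to untreated wells per plate, cut at about 78% in these data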;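 further: cells counted after 24 h of TNF alpha exposure following the 1 h pretreatment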
# NFkB transloc pot – enhancers of NFkB p65 translocation in HUVEC – imaging, IL-1B stimulus, high-content imaging, primary screen; HUVEC IL-1B NFkB p65 nuclear translocation imaging; activation, % at 2 µM; 0.3% of 94,000 active;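 active means activation above 40%, about the mean plus 3 SD, also judged a hit on visual image review; inconclusive means activation above 40% but not a hit on visual review; inactive means activation not above 40% and no visual hit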;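 further: percent activation is computed from the nuclear over cytoplasmic p65 intensity ratio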
# E-sel TNF inh – E-selectin induction blockers in HUVEC – imaging, immunofluorescence, high content, primary screen | inhibition, % at 2 µM | HUVEC TNFa-induced E-selectin immunofluorescence | 0.71% of 120,000 active;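 active means inhibition above the batch mean plus 3 SD, and confirmed as a hit on visual image review, cut at about 43% in these data; inconclusive means passes the inhibition cutoff but fails visual image review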;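 further: 0% = TNF-stimulated DMSO wells and 100% = unstimulated control wells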
# IL1B NFkB inh – inhibitors of IL-1B driven NFkB p65 nuclear import, primary screen, imaging, HUVEC, IL-1B stimulus, high-content imaging. AID 796, 2007. 0.43% of 94,000 active. inhibition, % at 2 µM. HUVEC IL-1B NFkB p65 nuclear translocation imaging;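 active means inhibition above about 30% together with a positive call from visual inspection of the well image, limit read from the data; inconclusive means inhibition above a set limit but visual check negative; inactive means inhibition not above a set limit, visual check negative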;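 further: nuclear over cytoplasmic p65 intensity ratio measured by imaging; 0% = IL-1B stimulated DMSO wells and 100% = unstimulated DMSO wells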
# Active calls of the source: *; ? = inconclusive; / = no result shown. A selection: hits, their analogues and other compounds. The true share with any hit is near 1.6%.
SMILES,VCAM1 TNFa inh,IL1B cytotox,TNFa cytotox,NFkB transloc pot,E-sel TNF inh,IL1B NFkB inh
CCOCCCNC(=O)CN(Cc1ccc(Cl)cc1)S(C)(=O)=O,3,-37,17,11,-31,-11
O=C(NCCc1nc2ccccc2[nH]1)c1ccc(F)cc1,-8,92*,-5,13,-4,-13
CCN(CC)c1ccc(-c2nn3c(-c4ccccc4OC)nnc3s2)cc1,97*,71*,72,-29,23,29
CCOc1ccccc1OCCC(=O)OCC(=O)c1ccc[nH]1,/,/,/,/,-3,/
CCC1CCCCN1C(=S)NC1CCCCC1 (centres undefined),/,/,/,/,-5,/
Cc1ccc(C)c(S(=O)(=O)Nc2ccccc2C(=O)Nc2ccccc2N2CCOCC2)c1,2,-16,-4,6,3,-6
COc1ccc(C(C)(C)C)cc1S(=O)(=O)N1CCN(C)CC1,93*,4,-22,8,11,-8
O=c1c2cccnc2[nH]c(=S)n1CCCN1CCN(c2ccc(F)cc2)CC1,-13,-2,-14,6,100*,-6
O=S(=O)(NCCCc1ccccc1)c1ccc(Cl)cc1,/,/,/,/,22,/
c1ccc(-c2nnc(CSc3nncs3)o2)cc1,93*,-4,-7,15,4,-15
O=C(NCN1C(=O)C2C3C=CC(C3)C2C1=O)Nc1nncs1 (centres undefined),11,-2,58,12,100*,-12
O=C(NCCCN1CCCC1)C1CCN(C(=O)c2cc3sccc3n2Cc2ccc(F)cc2)CC1,-6,9,-14,10,/,-10
O=c1cc(CSc2ccc(Cl)cc2)nc(-c2ccncc2)[nH]1,/,/,/,/,18,/
O=C(OCn1ncc(Br)c(Br)c1=O)c1ccc(F)cc1,81*,7,28,-20,90*,20
C/C(=N/NC(=O)CNC(=O)c1cccc(F)c1)c1ccc2c(c1)CCCC2,/,/,/,/,-11,/
CCN(C(=O)CSc1nc2ccccc2c(=O)n1CCOC)C1CCS(=O)(=O)C1 (centres undefined),/,/,/,/,2,/
NC(=O)Cc1ccc(C(=O)c2ccc(Cl)cc2)s1,/,/,/,/,-10,/
CN(C)c1ccc(/C=N/NC(=O)c2ccccc2Cl)cc1,/,/,/,/,-2,/
C/C(Cl)=C/Cn1c(NCCCn2ccnc2)nc2c1c(=O)[nH]c(=O)n2C,5,-5,-2,-1,-13,1
CCC(COC(=O)Nc1cccc(C)c1C)NC(=O)OCC(C)C (centres undefined),0,3,-1,-31,-2,31*
CC(C)(C)Nc1nc(Oc2ccc(=O)n(-c3ccccc3)n2)nc(N2CCOCC2)n1,-10,-40,-29,10,/,-8
COc1ccc(Nc2nnc(-c3ccc(N4CCOCC4)c([N+](=O)[O-])c3)c3ccccc23)cc1,14,-4,-1,1,-28,-1
CCOC(=O)CCc1c(C)c2c(C)nn(-c3ccccc3)c2[nH]c1=O,10,-38,-29,-32,/,32*
COc1ccc(N2CCN(C(=O)CNS(=O)(=O)c3ccc(C)cc3)CC2)cc1,/,/,/,/,9,/
Clc1ccccc1Sc1cnc2ccccc2n1,13,-10,-45,-36,1,36*
SMILES,VCAM1 TNFa inh,IL1B cytotox,TNFa cytotox,NFkB transloc pot,E-sel TNF inh,IL1B NFkB inh
Cc1cc(NC(=O)CSc2nc3ccccc3c(=O)n2C2CCCC2)no1,68*,34,46,-17,-2,17
CCCCNC(=O)c1ccccc1NC(=O)CCC,/,/,/,/,-10,/
O=C(NNC(=O)c1ccccc1Br)c1ccc(SCC2CCCO2)c([N+](=O)[O-])c1 (centres undefined),5,-35,9,6,-7,-6
O=C(OCn1ncc(Cl)c(Cl)c1=O)c1ccccc1Cl,17,-6,20,-90,100*,90*
COC(=O)c1cc(C(=O)NCc2ccccc2)c(=O)[nH]c1C,/,/,/,/,-4,/
COc1ccc(OCC2CNC(=O)O2)cc1 (centres undefined),/,/,/,/,96*,/
CCSCCc1nnc(NC(=O)Nc2cccc(C(F)(F)F)c2)s1,/,/,/,/,-15,/
COc1cccc(OC2OC3COC(C)(C)OC3C(O)C2NC(C)=O)c1 (centres undefined),/,/,/,/,-9,/
CCS(=O)(=O)c1ccc2oc(Nc3cc(C)cc(C)c3)nc2c1,4,4,3,-16,-12,16
O=C(O)Cc1csc(-c2cccc(F)c2)n1,/,/,/,/,2,/
CC(=O)[C@H]1[C@H](c2cccc(Cl)c2)C(C#N)(C#N)[C@@H]2c3ccccc3C=CN21,/,/,/,/,-29,/
CCOc1cccc(C2C(C(=O)c3ccc(C)o3)=C(O)C(=O)N2Cc2ccncc2)c1 (centres undefined),-3,-8,9,-31,7,30*
O=C(CN1CCSCC1)N1CCc2[nH]c3ccc(Br)cc3c2C1,61*,18,4,3,5,-3
O=C(c1ccc2ccccc2c1)N1CCN(c2ccc([N+](=O)[O-])c(N3CCOCC3)c2)CC1,15,-33,1,45*,/,-45
CCCCOCCCNC(=O)c1cccs1,90*,-47,-77,-2,5,2
CCOC(=O)c1cnc(-n2nc(C)cc2C)nc1NCc1ccccc1,92*,-53,76,20,/,-20
O=C(O/N=C1/CCCc2occc21)c1ccccc1,10,72*,-3,-1,15,1
CCN1CCCC1Cn1cnc2c([nH]c3cccc(Cl)c32)c1=O (centres undefined),18,-11,-55,-30,/,30*
Cc1ccccc1C(=O)Nc1ccccc1C(=O)N/N=C\c1ccco1,14,-21,0,0,-18,0
CC(=O)CCc1c[nH]c2c(C(=O)O)cccc12,-10,-5,6,-41,-2,41*
COc1ccc2nc(SCC(N)=O)[nH]c2c1,-1,6,-10,-10,-27,10
C=CCNC(=S)N(CC)c1cccc2ccccc12,/,/,/,/,-21,/
C=CCOc1cccc(C2C(C(=O)c3ccc(C)o3)=C(O)C(=O)N2Cc2ccncc2)c1 (centres undefined),0,-38,-37,-5,-8,5
CCCCOC(=O)C1[C@H]2C(=O)N(CCc3ccccc3)C[C@]23C=C[C@H]1O3 (some centres undefined),18,-14,-12,27,/,-27
O=C(CC(c1ccccc1)c1ccccc1)NCC1CCCO1 (centres undefined),41*,-51,10,10,23,-10
SMILES,VCAM1 TNFa inh,IL1B cytotox,TNFa cytotox,NFkB transloc pot,E-sel TNF inh,IL1B NFkB inh
CC(C)CCN1CC(C(=O)N2CCN(c3ccc(F)cc3)CC2)CC1=O (centres undefined),13,76*,-6,15,33,-15
CCCSc1nc(C)c(-c2csc(C(C#N)=C3CCCC3)n2)cc1C#N,-15,10,0,-4,62*,4
N/C(Cc1ccc(Cl)cc1)=N\OC(=O)C1CCCCC1,/,/,/,/,16,/
CN(C(=O)c1ccc(C(=O)N(C)C2CCCCC2)cc1)C1CCCCC1,1,18,1,-5,40,6
CC(=O)c1c(C)[nH]c(C(=O)Nc2ccccc2N2CCOCC2)c1C,/,/,/,/,75*,/
C=CCn1c(CSCc2ccc(C)cc2)nnc1SCC(=O)NCc1ccccc1,2,-12,-12,-7,-9,7
CS(=O)(=O)N1CCc2cc(-c3csc(NC(=O)Cc4cccs4)n3)ccc21,-3,23,-34,-15,93*,15
